PubChem BioAssay (NCATS)
Inconclusive results are not listed. The source made the active and inactive calls. Unless noted, calls come from the whole dose curve; as a rule, active = well fitted curve in the direction sought with a large enough effect; inconclusive = small, poorly fitted or top-dose-only effect, or another doubt; inactive = no such curve, though single readings can be large; an effect the other way counts as inactive or inconclusive.

Experiments:
[1] = Validation of Assay for Modulators of Lamin A Splicing (AID 1459; active = well fitted curve in the direction sought with a large enough effect in the signal ratio; the % refers to the signal ratio;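 note: cells exposed to compound for two days before reading; 0% is about no effect; ratio rise marks activators and ratio drop marks inhibitors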)
Summary of the method: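 Splicing correction is reported by an EGFP-containing lamin A minigene in stably transfected S3 HeLa cells, while DsRed2 controls for viability and nonspecific signal. Cells are exposed to compounds for 48 hrs before the GFP over RFP ratio is taken.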

[2] = target: DNA repair nuclease/redox regulator APEX1 (Homo sapiens) (UniProt P27695); test: qHTS Validation Assay for Inhibitors of the Human Apurinic/apyrimidinic Endonuclease 1 (APE1) (AID 1705;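 note: TAMRA fluorescence gain over two minutes as APE1 cuts a quenched THF abasic duplex; % is set by controls: 0 for no effect and ±100 for the full control effect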)
Summary of the method: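 Endonuclease activity of human APE1 is followed as dequenching when the enzyme incises a tetrahydrofuran abasic site in a short duplex labelled 5'-TAMRA/3'-BHQ-2 (50 nM final), after 15 min enzyme–compound preincubation at room temperature.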

[3] = target: Endonuclease 4 (Escherichia coli (strain K12)) (UniProt P0A6C1); test: Counterscreen for APE1 Inhibitors: qHTS Validation Assay for Inhibitors of Endonuclease IV (AID 1708); note: % is set by controls: 0 for no effect and ±100 for the full control effect
Summary of the method: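 Measured as reaction progress, the fluorescence gain between first and third kinetic reads after adding 50 nM TAMRA/BHQ-2 THF duplex to 2 nM enzyme preincubated 15 min with compound; 2 mM MgCl2, pH 7.5.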

[4] = target: ATP-dependent DNA helicase Q1 (Homo sapiens) (UniProt P46063); test: qHTS Validation Assay for Inhibitors of RecQ-Like Dna Helicase 1 (RECQ1) (AID 2353);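 note: plate controls were DMSO vehicle for no effect and enzyme-free control for full effect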
Summary of the method: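 RECQ1T1 50 nM; forked duplex (20 bp + 30-nt ss tails) 200 nM, ATP 2 mM final; pH 8.0, 2 mM MgCl2, 2.5 ug/ml poly(dI-dC); 15 min compound preincubation; discontinuous kinetic read over 2 h at RT.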

[5] = Cytometric Cell-Based qHTS for Inhibitors of the mTORC1 Signaling Pathway in MEF (Tsc2-/-, p53-/-) Cells (AID 2660);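 note: Tsc2 and p53 null MEFs carrying empty vector with compound for 24 h; percent of cells above a phospho-rpS6 to PI ratio cutoff in each well; plate controls were DMSO for no effect and rapamycin for full effect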
Summary of the method: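 Readout: Alexa-488 phospho-rpS6 (Ser235/236) intensity divided by PI intensity, thresholded against 7.5 nM rapamycin wells and reported as % positive cells. PI cell count served as the viability measure. Compound exposure was 24 hrs at 37 degree Celsius.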

[6] = High Content Imaging Cell-Based qHTS for Inhibitors of the mTORC1 Signaling Pathway in MEF (Tsc2-/-, p53-/-) Cells (AID 2666); conditions: at 38.3 µM (top of the series);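 note: percent of cells scored positive for phospho-rpS6 Ser235/236 immunostaining by imaging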
Summary of the method: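 Inhibition of rpS6 phosphorylation is measured by immunofluorescence imaging in empty-vector Tsc2-/-, p53-/- mouse embryonic fibroblasts after 24 hrs compound exposure at 37 degree Celsius. Results are reported as % positive cells per well.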

[7] = High Content Imaging Cell-Based qHTS for Inhibitors of the mTORC1 Signaling Pathway in MEF Cells (AID 2667);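 note: Tsc2-/- p53-/- MEFs stably re-expressing wild-type Tsc2 exposed 24 h; plate controls were DMSO wells for no effect and rapamycin control wells for full effect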
Summary of the method: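 Fixed-cell imaging of phospho-S6 (Ser235/236, Alexa-488) after 24 hrs of compound treatment at 37 degree Celsius. Signal was normalized to Hoechst, and thresholds from the highest and lowest wells split cells into % active versus % non-active.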

[8] = Validation screen for small molecules that induce DNA re-replication in MCF 10A normal breast cells (AID 463097); note: 0% is about no effect; nearly all actives have a fitted effect of over 60% in size
Summary of the method: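 DNA re-replication was detected as a rise in nuclei with elevated Hoechst fluorescence after a 48 hr compound exposure of MCF 10A cells at 37 C.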

[9] = target: Ubiquitin carboxyl-terminal hydrolase 2 (Homo sapiens) (UniProt O75604); test: qHTS Validation Assay for Inhibitors of Ubiquitin-specific Protease USP2a Using CHOP2 as the Reporter (AID 463106);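 note: plate controls were DMSO for no effect and full inhibition by NEM for full effect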
Summary of the method: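 Inhibition is expressed relative to NEM as the full-inhibition control, with concentration-response curves classed by fit quality, magnitude and activity. Enzyme (USP2 core, 10nM) meets 25nM Ub-CHOP2 after compound preincubation; readings are taken at 60min.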

[10] = target: Tumor susceptibility gene 101 protein (Homo sapiens) (UniProt Q99816); test: qHTS Validation Assay for Iinhibitors of HIV-1 Budding by Blocking the Interaction of PTAP/TSG101 (AID 485342; calls by dose curve; note: 0% is about no effect)
Summary of the method: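 Fluorescence anisotropy measured PTAP-Tsg101 interaction. Final concentrations were 10 uM protein domain and 50 nM labeled peptide, equilibrated 20 min at room temperature.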

[11] = target: Beta-2 adrenergic receptor (Homo sapiens) (UniProt P07550); test: qHTS validation assay of beta-arrestin-biased ligands of beta2-adrenergic receptor (AID 485366); note: 0% is about no effect
Summary of the method: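 Agonist activity is measured as luciferase luminescence downstream of beta-arrestin recruitment to recombinant beta2-AR in Tango cells. Exposure lasts 18 hr at 37 degrees C, and curves are categorized by r2, response size and activity.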

[12] = target: Thioredoxin reductase 1, cytoplasmic (Rattus norvegicus) (UniProt O89049); test: qHTS Assay for Substrates of Mammalian Selenoprotein Thioredoxin Reductase 1 (TrxR1) (AID 488772);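 note: 0% is about no effect; a drop in NADPH fluorescence below the no-compound background marks a TrxR1 substrate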
Summary of the method: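 In this dual-purpose format, potential substrates are identified from the first fluorescence read after selenite addition, not from the 8-minute delta. Rat enzyme is preincubated with NADPH and then with compound at ~22 deg C.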

[13] = target: M-phase phosphoprotein 8 (Homo sapiens) (UniProt Q99549); test: qHTS Validation Assay for Inhibitors for MPP8 Chromodomain Interactions with Methylated Histone Tails (AID 488949);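 note: AlphaScreen signal from MPP8 chromodomain bound to biotinylated H3K9me3 peptide; top concentration of the series differs between compounds; % is set by controls: 0 for no effect and ±100 for the full control effect; nearly all actives have a fitted effect of over 55% in size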
Summary of the method: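 Disruption of the preformed MPP8–trimethyl-H3K9 peptide complex (both 50 nM, 30 min, RT) is measured after 30 min compound exposure, using AlphaScreen proximity beads; aurintricarboxylic acid titration serves as plate control.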

[14] = target: Chromobox protein homolog 1 (Homo sapiens) (UniProt P83916); test: qHTS Validation Assay for Inhibitors of HP1-beta Chromodomain Interactions with Methylated Histone Tails (AID 488953);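 note: loss of AlphaScreen luminescence from HP1-beta binding biotinylated H3K9me3 peptide; % is set by controls: 0 for no effect and ±100 for the full control effect; nearly all actives have a fitted effect of over 50% in size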
Summary of the method: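 Compounds pinned into a preassembled complex of HP1-beta and trimethyl-K9 histone H3(1-18) biotin peptide (50 nM each; PBS pH 7.4, 0.01% Tween-20). After 30 min, bead-based AlphaScreen detection followed.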

[15] = target: Transient receptor potential cation channel subfamily V member 1 (Homo sapiens) (UniProt Q8NER1); test: HTS Assay for Compounds that Act as Enhancers of the Vanilloid Receptor 1 (AID 488979); note: 0% is about no effect
Summary of the method: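 TRPV1-expressing cells loaded with Fluo-8 calcium dye; compounds added and calcium influx read kinetically for 3 min (agonist phase), then capsaicin at EC20 added and read 2 min more for enhancement. Fluorescence ex 480/em 520 nm.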

[16] = target: Thyrotropin receptor (Homo sapiens) (UniProt P16473); test: qHTS Assay for Antagonists of the Thyroid Stimulating Hormone Receptor (AID 488980); note: 0% is about no effect
Summary of the method: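 Cells expressing human TSHR (HEK293) are dispensed in HBSS/HEPES containing 70 uM RO 20-1724, compound is added, then TSH at EC80 (4 nM final). Antibody in lysis buffer follows, 30 minutes at room temperature before HTRF detection.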

[17] = Validation screen for small molecules that induce genotoxicity in human embryonic kidney (HEK293T) cells expressing luciferase-tagged ELG1 (AID 493106); note: 0% is about no effect
Summary of the method: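 In this validation screen, increased ELG1-luciferase signal flags compounds causing genetic stress. HEK293T reporter cells are treated 16 hr (37 °C, 5% CO2), developed with ONE-Glo for 30 min at room temperature, and imaged on a CCD-based reader.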

[18] = target: ATPase family AAA domain-containing protein 5 (Homo sapiens) (UniProt Q96QE3); test: Validation screen for small molecules that inhibit ELG1-dependent DNA repair in human embryonic kidney (HEK293T) cells expressing luciferase-tagged ELG1 (AID 493107);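 note: cells co-treated with the DNA-damaging agent 5-fluorouridine alongside compound; % is set by controls: 0 for no effect and ±100 for the full control effect; inhibitors lower the ELG1-luciferase luminescence signal; nearly all actives have a fitted effect of over 70% in size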
Summary of the method: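 Compounds reducing 5-fluorouridine-driven ELG1-luciferase signal in HEK293T cells were scored; exposure lasted 16 hr at 37 °C with luminescence detected via ONE-Glo.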

[19] = target: Thyrotropin-releasing hormone receptor (Homo sapiens) (UniProt P34981); test: qHTS for Small Molecule Agonists and Allosteric Enhancers of Human TRH Receptor: Validation Screen for Agonists (AID 493127;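 active = calcium activation more than 3 SD above the typical response in the agonist read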;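 note: intracellular calcium rise by fluo-8 fluorescence before TRH EC20 addition; 0% is about no effect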); conditions: TRH receptor agonist cell assay; at 2 µM; stronger effect = higher value
Summary of the method: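 Kinetic fluorescence assay of agonist-induced calcium release: overnight-plated TRHR cells, room-temperature fluo-8 loading, baseline then compound addition with per-second reads.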

[20] = Nrf2 qHTS screen for inhibitors: Validation (AID 493153; active = well fitted inhibition curve with a large enough effect in the main read-out, with a control signal flat, not every such curve was filed as active); conditions: viability change: measured here: cytotoxicity max response
Summary of the method: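 In this counterscreened reporter format, each well gives two signals: CellTiter-Fluor fluorescence for cytotoxicity and ARE-luciferase luminescence for Nrf2 function. A549 ARE_Fluc cells in 5% FBS OPTI-MEM were exposed to compound titrations for 18-24 h.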

[21] = qHTS for Inhibitors of Cell Surface uPA Generation: Validation Assay (AID 493164);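 note: RAW 264.7 macrophage cells exposed to compound for 18 h; 0% is about no effect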
Summary of the method: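 Compounds are titrated over seven points (2.45 nM–38.3 uM final) onto pre-plated RAW 264.7 cells and incubated for 18 h. Retained intracellular ATP, measured with ATP-Lite, indicates blocked lethal factor entry.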

[22] = target: Galactokinase (Homo sapiens) (UniProt P51570); test: qHTS Validation Assay for Inhibitors of Human Galactokinase (GALK) (AID 493189); note: 0% is about no effect
Summary of the method: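 Compounds were pin-transferred into ATP buffer, then GALK-galactose mix was added (final 5 nM enzyme, 100 uM galactose, 35 uM ATP). After 1 h at room temperature, remaining ATP was measured luminescently.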

[23] = Validation screen for small molecules that induce DNA re-replication in SW480 colon adenocarcinoma cells (AID 504364); note: 0% is about no effect
Summary of the method: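 Hoechst-stained SW480 nuclei, imaged at 405 nm excitation after 48 hr compound exposure, were counted for elevated DNA content as the re-replication signal.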

[24] = target: Phosphoglycerate kinase, glycosomal (Trypanosoma brucei brucei) (UniProt P07378); test: qHTS Validation Assay to Find Inhibitors of Phosphoglycerate Kinase (AID 504547);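 note: control wells lack PGK and mark full inhibition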
Summary of the method: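 In TEA buffer (100mM, pH 7.6) containing 5mM MgCl2 and 0.01% Tween-20, the GAPDH-coupled PGK reaction proceeded for 60 minutes at room temperature before a single luminescence reading using Kinase-Glo Plus.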

[25] = target: phosphoglycerate mutase (Leishmania major) (UniProt Q4Q090); test: qHTS Validation Assay to Find Inhibitors of Phosphoglycerate Mutase (AID 504548); note: % is set by controls: 0 for no effect and ±100 for the full control effect
Summary of the method: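 Lm PGAM 1.25nM final; 100 mM TEA pH 7.6, 5 mM MgCl2, 0.01% Tween-20; 45 min RT; Kinase-GloPlus, 10 min; end-point luminescence. Enzyme-free wells as negative controls.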

[26] = target: Ubiquitin carboxyl-terminal hydrolase 1 (Homo sapiens) (UniProt O94782); test: Inhibitors of USP1/UAF1: Pilot qHTS (AID 504865);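 note: rhodamine fluorescence freed from ubiquitin-rhodamine substrate followed over time; top concentration of the series differs between compounds; % is set by controls: 0 for no effect and ±100 for the full control effect; nearly all actives have a fitted effect of over 35% in size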
Summary of the method: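 Kinetic fluorescence assay: 1nM USP1/UAF1, 15 min compound preincubation, then 150nM Ub-Rho; 480/540 nm.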

[27] = target: Voltage-gated inwardly rectifying potassium channel KCNH2 (Homo sapiens) (UniProt Q12809); test: qHTS Assay for Small Molecule Inhibitors of the Human hERG Channel Activity (AID 588834);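 note: potency is the fitted concentration of half-maximal effect; lower thallium flux fluorescence means stronger hERG block; nearly all actives have a fitted effect of over 50% in size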
Summary of the method: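 Cells were infected with hERG-BacMam virus for 4 hrs at room temperature, grown overnight, then seeded at 2000/well. After dye loading and roughly 10 min compound treatment, thallium influx was triggered and fluorescence recorded.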

[28] = target: Glutaminase kidney isoform, mitochondrial (Homo sapiens) (UniProt O94925); test: qHTS for Inhibitors of Glutaminase (GLS): LOPAC Validation (AID 624146); note: potency is the fitted concentration of half-maximal effect; nearly all actives have a fitted effect of over 60% in size
Summary of the method: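 Two-point fluorescence kinetic (t0, 30 min RT) for hKGA; glutamate detected via glutamate oxidase–HRP–Amplex Red. Substrate: 1 mM L-glutamine solution; buffer 45 mM KH2PO4, pH 8.2.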

Thyrotropin-releasing hormone receptor (Homo sapiens), sequence (P34981 whole entry, looked up): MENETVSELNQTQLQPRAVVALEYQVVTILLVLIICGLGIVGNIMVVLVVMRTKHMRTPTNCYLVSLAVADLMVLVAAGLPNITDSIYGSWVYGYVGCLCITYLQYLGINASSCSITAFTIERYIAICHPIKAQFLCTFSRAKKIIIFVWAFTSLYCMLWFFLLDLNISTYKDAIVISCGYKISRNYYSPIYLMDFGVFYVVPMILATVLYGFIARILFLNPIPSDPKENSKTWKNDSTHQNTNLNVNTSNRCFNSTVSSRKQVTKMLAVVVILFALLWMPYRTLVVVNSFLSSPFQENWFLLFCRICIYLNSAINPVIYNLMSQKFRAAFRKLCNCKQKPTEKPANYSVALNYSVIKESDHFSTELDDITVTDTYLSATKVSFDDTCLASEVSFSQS
Tumor susceptibility gene 101 protein (Homo sapiens), sequence (Q99816 whole entry, looked up, the tested form may be a part): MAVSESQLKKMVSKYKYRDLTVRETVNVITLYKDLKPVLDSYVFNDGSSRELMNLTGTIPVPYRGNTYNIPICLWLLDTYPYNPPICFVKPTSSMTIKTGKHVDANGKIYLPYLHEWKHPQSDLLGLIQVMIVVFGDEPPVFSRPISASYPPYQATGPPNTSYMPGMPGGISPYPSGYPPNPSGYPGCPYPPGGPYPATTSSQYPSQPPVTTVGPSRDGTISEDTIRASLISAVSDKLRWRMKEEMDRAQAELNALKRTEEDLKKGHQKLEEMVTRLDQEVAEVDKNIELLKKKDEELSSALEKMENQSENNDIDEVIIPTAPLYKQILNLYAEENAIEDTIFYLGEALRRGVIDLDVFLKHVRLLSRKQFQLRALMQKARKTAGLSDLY
Thyrotropin receptor (Homo sapiens), sequence (P16473 whole entry, looked up): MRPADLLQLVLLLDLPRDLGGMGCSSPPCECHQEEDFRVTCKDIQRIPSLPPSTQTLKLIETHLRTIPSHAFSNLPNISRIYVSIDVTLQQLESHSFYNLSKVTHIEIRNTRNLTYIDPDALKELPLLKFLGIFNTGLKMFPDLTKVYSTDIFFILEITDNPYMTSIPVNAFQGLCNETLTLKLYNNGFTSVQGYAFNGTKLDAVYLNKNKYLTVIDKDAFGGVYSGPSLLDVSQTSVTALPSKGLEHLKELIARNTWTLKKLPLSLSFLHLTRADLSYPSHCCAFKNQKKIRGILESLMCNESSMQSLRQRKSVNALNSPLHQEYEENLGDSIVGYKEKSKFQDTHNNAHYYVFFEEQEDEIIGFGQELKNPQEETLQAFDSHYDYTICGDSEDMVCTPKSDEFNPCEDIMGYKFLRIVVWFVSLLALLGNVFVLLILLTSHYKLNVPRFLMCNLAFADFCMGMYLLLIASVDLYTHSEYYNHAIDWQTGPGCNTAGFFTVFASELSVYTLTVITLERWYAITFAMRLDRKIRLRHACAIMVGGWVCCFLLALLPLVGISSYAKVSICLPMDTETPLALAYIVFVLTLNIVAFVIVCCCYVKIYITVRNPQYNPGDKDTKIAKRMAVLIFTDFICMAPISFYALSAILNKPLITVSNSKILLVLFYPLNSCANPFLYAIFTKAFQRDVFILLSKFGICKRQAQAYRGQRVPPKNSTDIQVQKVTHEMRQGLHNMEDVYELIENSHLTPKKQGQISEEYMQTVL
Ubiquitin carboxyl-terminal hydrolase 1 (Homo sapiens), sequence (O94782 whole entry, looked up): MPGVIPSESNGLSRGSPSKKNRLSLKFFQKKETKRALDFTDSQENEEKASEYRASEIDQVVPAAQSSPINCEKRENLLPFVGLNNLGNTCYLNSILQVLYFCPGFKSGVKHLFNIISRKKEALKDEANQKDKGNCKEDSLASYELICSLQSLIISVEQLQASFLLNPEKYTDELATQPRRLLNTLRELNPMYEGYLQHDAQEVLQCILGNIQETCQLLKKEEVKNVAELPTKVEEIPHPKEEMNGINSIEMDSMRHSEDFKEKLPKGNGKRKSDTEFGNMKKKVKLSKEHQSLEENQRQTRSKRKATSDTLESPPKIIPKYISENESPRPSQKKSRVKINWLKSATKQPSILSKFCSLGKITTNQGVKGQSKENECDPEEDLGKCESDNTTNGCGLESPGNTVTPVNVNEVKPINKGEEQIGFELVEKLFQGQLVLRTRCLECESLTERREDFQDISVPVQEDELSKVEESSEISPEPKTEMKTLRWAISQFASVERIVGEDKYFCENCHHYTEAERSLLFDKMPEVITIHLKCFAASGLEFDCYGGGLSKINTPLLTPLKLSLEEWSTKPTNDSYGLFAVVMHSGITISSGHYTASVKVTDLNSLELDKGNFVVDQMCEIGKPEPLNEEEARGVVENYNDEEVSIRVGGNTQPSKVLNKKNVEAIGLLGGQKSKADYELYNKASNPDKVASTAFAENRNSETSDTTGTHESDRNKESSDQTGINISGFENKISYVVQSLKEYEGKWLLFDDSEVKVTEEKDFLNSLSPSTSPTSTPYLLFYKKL
ATP-dependent DNA helicase Q1 (Homo sapiens), sequence (P46063 whole entry, looked up): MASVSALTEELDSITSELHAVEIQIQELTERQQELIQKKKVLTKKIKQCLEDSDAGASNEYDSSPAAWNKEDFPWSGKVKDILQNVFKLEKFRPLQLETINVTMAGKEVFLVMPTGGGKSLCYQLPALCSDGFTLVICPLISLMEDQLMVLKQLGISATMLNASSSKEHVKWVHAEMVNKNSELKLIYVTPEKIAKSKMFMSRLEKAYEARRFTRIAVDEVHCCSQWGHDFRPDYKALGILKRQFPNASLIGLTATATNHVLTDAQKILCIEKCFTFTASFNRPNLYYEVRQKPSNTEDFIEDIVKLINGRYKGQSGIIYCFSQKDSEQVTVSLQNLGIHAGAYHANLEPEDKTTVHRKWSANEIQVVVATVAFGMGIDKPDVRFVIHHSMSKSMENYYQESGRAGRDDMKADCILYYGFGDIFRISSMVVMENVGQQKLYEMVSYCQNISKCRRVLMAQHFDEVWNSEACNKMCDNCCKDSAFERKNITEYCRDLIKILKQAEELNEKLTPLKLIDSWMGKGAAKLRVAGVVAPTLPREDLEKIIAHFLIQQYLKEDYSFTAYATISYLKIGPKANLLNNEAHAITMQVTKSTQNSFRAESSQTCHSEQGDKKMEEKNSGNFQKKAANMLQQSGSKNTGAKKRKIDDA
Beta-2 adrenergic receptor (Homo sapiens), sequence (P07550 whole entry, looked up): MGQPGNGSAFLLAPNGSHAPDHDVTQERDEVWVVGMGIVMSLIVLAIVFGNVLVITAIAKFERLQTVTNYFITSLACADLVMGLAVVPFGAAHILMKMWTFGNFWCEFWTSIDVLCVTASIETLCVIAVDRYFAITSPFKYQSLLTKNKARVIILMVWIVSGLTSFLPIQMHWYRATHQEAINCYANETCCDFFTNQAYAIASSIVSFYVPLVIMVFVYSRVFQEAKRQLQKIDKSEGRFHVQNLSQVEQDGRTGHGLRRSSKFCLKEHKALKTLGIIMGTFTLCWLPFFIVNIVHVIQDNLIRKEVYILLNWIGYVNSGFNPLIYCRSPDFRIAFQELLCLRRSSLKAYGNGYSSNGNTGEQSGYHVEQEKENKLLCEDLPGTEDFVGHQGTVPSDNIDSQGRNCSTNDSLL
Thioredoxin reductase 1, cytoplasmic (Rattus norvegicus), sequence (O89049 whole entry, looked up): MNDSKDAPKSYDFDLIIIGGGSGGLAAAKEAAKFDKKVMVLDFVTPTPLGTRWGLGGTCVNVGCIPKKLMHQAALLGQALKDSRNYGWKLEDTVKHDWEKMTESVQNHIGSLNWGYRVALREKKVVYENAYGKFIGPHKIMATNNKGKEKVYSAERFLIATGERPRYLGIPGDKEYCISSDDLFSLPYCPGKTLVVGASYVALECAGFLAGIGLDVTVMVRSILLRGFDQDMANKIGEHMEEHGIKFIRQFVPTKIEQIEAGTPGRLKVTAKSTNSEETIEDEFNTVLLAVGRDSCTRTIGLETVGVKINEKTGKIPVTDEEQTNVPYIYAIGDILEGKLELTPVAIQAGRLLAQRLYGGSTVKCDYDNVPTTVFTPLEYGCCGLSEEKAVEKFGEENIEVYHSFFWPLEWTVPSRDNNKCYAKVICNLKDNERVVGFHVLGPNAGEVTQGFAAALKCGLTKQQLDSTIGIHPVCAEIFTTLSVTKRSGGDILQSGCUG
Chromobox protein homolog 1 (Homo sapiens), sequence (P83916 whole entry, looked up): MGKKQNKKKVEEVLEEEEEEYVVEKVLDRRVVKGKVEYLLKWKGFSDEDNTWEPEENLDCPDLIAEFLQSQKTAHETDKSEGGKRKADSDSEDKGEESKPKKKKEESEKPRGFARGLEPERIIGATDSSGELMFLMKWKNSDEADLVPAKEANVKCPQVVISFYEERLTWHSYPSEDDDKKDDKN
Phosphoglycerate kinase, glycosomal (Trypanosoma brucei brucei), sequence (P07378 whole entry, looked up): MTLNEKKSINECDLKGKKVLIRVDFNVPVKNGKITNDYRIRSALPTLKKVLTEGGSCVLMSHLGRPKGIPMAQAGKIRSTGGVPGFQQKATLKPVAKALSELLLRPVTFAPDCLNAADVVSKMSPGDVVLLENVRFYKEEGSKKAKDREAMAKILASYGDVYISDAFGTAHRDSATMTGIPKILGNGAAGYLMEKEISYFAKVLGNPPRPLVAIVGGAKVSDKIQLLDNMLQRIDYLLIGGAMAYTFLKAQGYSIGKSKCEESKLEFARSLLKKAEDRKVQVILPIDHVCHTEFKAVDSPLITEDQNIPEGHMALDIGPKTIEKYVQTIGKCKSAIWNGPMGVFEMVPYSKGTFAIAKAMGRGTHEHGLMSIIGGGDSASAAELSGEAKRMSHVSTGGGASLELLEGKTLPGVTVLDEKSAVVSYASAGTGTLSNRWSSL
Galactokinase (Homo sapiens), sequence (P51570 whole entry, looked up): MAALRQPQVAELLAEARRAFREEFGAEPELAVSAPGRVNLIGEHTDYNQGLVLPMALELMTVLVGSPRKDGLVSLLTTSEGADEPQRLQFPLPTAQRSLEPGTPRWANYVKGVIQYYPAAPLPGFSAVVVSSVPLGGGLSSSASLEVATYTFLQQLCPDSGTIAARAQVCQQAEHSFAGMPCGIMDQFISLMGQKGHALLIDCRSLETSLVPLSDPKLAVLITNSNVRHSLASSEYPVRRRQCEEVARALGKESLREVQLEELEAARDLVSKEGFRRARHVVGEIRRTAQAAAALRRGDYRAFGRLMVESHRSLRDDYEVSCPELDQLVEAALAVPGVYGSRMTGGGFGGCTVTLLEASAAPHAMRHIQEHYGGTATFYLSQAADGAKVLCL

Oc1cc2c(c(Cl)c1O)CCNCC2c1ccccc1 (centres undefined)
-3.92%: viability change [20]
active: Potency [27] 2820 nM | Potency [28] 1120 nM
inactive: outcome [1] | Potency [2] | Potency [3] | Potency [4] | outcome [5] | outcome [6] | Potency [7] | Potency [8] | Potency [9] | outcome [10] | outcome [11] | outcome [12] | Potency [13] | Potency [14] | outcome [15] | outcome [16] | Potency [17] | Potency [18] | activation [19] 2.25% | outcome [20] | outcome [21] | outcome [22] | outcome [23] | Potency [24] | outcome [25] | Potency [26]
